# Inconclusive results are not listed. The source made the active and inactive calls. The calls were made as follows: active = hit-call score of the fitted dose curve at least 0.9, where 1 is the maximum; inconclusive = response in the unintended direction; inactive = score below 0.9.
# Legend:
# [1] = target: rat Opioid Receptor, Non-selective Binding, Oprm1 (gene 25601) (UniProt P33535); test: NVS_GPCR_rOpiate_NonSelective: NovaScreen (NVS) G Protein-Coupled Receptor Assay for rat Opioid Receptor, Non-selective Binding (AID 2283318)
# Sequence of rat Opioid Receptor, Non-selective Binding, Oprm1 (gene 25601) (P33535 whole entry, looked up): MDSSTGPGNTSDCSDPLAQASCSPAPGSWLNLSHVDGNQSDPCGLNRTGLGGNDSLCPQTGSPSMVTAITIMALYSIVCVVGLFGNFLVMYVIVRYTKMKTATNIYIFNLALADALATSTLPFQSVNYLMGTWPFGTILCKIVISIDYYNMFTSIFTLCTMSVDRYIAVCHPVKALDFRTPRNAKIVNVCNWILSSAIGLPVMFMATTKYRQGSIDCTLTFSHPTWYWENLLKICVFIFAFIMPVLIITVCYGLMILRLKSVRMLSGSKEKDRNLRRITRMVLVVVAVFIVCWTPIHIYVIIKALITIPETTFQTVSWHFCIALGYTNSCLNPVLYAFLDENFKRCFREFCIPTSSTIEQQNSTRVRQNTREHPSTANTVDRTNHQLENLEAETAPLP
# Method in brief: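 Rat forebrain membranes, cell-free radioligand binding with filter-based scintillation counting, read 1.5 h after dosing. Primary screen in duplicate at 25 uM; actives retested in concentration series. Loss of signal versus DMSO baseline scored.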
# [2] = target: Voltage-dependent N-type calcium channel subunit alpha-1B (Rattus norvegicus) (UniProt Q02294); test: NVS_IC_rCaChN: NovaScreen (NVS) Ion Channel Assay for rat Calcium Channel, Type N (CaChN) (AID 2283317)
# [3] = target: rat Opioid Receptor, Non-selective Sodium (Na+) Binding, Oprm1 (gene 25601) (UniProt P33535); test: NVS_GPCR_rOpiate_NonSelectiveNa: NovaScreen (NVS) G Protein-Coupled Receptor Assay for rat Opioid Receptor, Non-selective Sodium (Na+) Binding (AID 2283311)
# Sequence of rat Opioid Receptor, Non-selective Sodium (Na+) Binding, Oprm1 (gene 25601) (P33535 whole entry, looked up): as above
# Method in brief: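 Rat forebrain membranes, radioligand displacement with filter scintillation counting, 1.5 h incubation. Screened in duplicate at 25 µM; hits then run in concentration-response up to 50 µM; loss of binding fitted versus DMSO.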
# [4] = target: rat Neurokinin-1 Receptor (NK1), Tacr1 (gene 24807) (UniProt P14600); test: NVS_GPCR_rNK1: NovaScreen (NVS) G Protein-Coupled Receptor Assay for rat Neurokinin-1 Receptor (NK1) (AID 2283309)
# Sequence of rat Neurokinin-1 Receptor (NK1), Tacr1 (gene 24807) (P14600 whole entry, looked up): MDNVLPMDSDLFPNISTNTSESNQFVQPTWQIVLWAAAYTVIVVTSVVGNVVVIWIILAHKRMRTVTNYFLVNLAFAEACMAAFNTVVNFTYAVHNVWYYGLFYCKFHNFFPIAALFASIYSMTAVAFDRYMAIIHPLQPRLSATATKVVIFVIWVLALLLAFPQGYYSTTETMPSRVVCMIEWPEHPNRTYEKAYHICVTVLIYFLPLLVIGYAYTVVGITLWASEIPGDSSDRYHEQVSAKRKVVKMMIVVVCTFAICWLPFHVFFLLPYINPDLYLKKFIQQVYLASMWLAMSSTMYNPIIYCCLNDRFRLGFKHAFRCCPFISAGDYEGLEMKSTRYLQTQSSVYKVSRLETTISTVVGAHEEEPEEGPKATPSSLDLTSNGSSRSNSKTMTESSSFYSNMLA
# Method in brief: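 Rat submaxillary gland membranes; radioligand displacement read by filter-based scintillation counting after 1 h. Primary screen in duplicate at 25 uM; actives retested in concentration series; loss of binding fitted versus DMSO.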
# [5] = target: rat Neurokinin-3 Receptor (NK3), Tacr3 (gene 24808) (UniProt P16177); test: NVS_GPCR_rNK3: NovaScreen (NVS) G Protein-Coupled Receptor Assay for rat Neurokinin-3 Receptor (NK3) (AID 2283310)
# Sequence of rat Neurokinin-3 Receptor (NK3), Tacr3 (gene 24808) (P16177 whole entry, looked up): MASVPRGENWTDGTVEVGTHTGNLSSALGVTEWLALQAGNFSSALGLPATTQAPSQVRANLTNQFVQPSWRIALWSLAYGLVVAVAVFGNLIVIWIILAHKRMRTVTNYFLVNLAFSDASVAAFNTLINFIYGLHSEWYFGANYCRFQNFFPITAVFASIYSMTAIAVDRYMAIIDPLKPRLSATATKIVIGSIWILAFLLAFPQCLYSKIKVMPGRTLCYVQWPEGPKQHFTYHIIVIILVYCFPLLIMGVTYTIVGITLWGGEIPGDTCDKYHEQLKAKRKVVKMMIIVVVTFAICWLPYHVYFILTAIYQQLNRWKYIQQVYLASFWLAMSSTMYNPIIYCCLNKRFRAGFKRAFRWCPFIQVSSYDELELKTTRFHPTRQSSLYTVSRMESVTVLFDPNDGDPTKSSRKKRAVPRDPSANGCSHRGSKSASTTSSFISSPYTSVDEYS
# Method in brief: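 Rat cortical membranes; radioligand binding with filtration and scintillation counting, 2 h after dosing. Primary screen in duplicate at 25 uM, then concentration-response up to 50 uM; loss of binding signal relative to DMSO.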
# [6] = target: rat Somatostatin Receptor (SST), Sstr1 (gene 25033) (UniProt P28646); test: NVS_GPCR_rSST: NovaScreen (NVS) G Protein-Coupled Receptor Assay for rat Somatostatin Receptor (SST) (AID 2283314)
# Sequence of rat Somatostatin Receptor (SST), Sstr1 (gene 25033) (P28646 whole entry, looked up): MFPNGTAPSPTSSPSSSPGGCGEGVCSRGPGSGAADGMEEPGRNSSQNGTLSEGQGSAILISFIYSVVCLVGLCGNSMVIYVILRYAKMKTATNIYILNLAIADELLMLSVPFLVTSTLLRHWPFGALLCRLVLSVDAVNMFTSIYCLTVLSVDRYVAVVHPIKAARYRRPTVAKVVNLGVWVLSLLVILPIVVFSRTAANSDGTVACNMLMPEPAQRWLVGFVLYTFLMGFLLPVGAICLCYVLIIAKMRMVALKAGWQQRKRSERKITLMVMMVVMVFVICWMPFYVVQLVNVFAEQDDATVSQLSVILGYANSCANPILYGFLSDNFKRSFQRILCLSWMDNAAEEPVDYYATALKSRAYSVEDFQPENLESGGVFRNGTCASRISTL
# Experimental: NVS_GPCR_rSST is a biochemical, single-readout assay that uses extracted gene-proteins from Rat forebrain membranes in a tissue-based cell-free assay. Measurements were taken 1 hour after chemical dosing in a 96-well plate.NVS_GPCR_rSST is one of one assay component(s) measured or calculated from the NVS_GPCR_rSST assay. It is designed to make measurements of radioligand binding, a form of binding reporter, as detected with scintillation counting signals by Filter-based radiodetection technology.Data from the assay component NVS_GPCR_rSST was analyzed into 1 assay endpoint. This assay endpoint, NVS_GPCR_rSST, was analyzed in the positive analysis fitting direction relative to DMSO as the negative control and baseline of activity. Using a type of binding reporter, loss-of-signal activity can be used to understand changes in the binding as they relate to the gene Sstr1. Furthermore, this assay endpoint can be referred to as a primary readout, because the performed assay has only produced 1 assay endpoint. To generalize the intended target to other relatable targets, this assay endpoint is annotated to the gpcr intended target family, where the subfamily is rhodopsin-like receptor.
# Binding assays used specific radioligands (tritiated, iodinated) with non-radioactive competitive displacement ligands in agonist or antagonist protocols (as indicated) and various reference compounds and inhibitors to titrate specific binding to receptors and transporters. Most enzyme assays (CYPs, kinases, phosphatases, proteases, HDACs) used recombinant protein and specific substrates (fluorescence mostly, some colorimetric and radioactive) and inhibitors, followed by a biochemical separation of substrate and product. All assays for the biochemical HTS were initially run in duplicate at a single concentration (10 uM for CYP450 assays and 25 uM for all others). Assay-chemical combinations meeting a pre-defined threshold (e.g., 30% inhibition and other criteria defined below) were then run in singleton concentration-response format with maximum concentration of 20 uM for CYPs and 50 uM for all others. Each assay was run with positive and negative controls, and concurrent controls on every plate. The follow-up (secondary) screen tested active chemical-pairs in concentration series, as well as a few additional assays not tested in the primary screen, some selected negative inactives, and several cases re-run in the concentration series for confirmatory purposes.
# [7] = target: rat Glutamate Metabotropic Receptor 5 (MGluR5), Grm5 (gene 24418) (UniProt P31424); test: NVS_GPCR_rmMGluR5: NovaScreen (NVS) G Protein-Coupled Receptor Assay for rat Glutamate Metabotropic Receptor 5 (MGluR5) (AID 2283307)
# Sequence of rat Glutamate Metabotropic Receptor 5 (MGluR5), Grm5 (gene 24418) (P31424 whole entry, looked up): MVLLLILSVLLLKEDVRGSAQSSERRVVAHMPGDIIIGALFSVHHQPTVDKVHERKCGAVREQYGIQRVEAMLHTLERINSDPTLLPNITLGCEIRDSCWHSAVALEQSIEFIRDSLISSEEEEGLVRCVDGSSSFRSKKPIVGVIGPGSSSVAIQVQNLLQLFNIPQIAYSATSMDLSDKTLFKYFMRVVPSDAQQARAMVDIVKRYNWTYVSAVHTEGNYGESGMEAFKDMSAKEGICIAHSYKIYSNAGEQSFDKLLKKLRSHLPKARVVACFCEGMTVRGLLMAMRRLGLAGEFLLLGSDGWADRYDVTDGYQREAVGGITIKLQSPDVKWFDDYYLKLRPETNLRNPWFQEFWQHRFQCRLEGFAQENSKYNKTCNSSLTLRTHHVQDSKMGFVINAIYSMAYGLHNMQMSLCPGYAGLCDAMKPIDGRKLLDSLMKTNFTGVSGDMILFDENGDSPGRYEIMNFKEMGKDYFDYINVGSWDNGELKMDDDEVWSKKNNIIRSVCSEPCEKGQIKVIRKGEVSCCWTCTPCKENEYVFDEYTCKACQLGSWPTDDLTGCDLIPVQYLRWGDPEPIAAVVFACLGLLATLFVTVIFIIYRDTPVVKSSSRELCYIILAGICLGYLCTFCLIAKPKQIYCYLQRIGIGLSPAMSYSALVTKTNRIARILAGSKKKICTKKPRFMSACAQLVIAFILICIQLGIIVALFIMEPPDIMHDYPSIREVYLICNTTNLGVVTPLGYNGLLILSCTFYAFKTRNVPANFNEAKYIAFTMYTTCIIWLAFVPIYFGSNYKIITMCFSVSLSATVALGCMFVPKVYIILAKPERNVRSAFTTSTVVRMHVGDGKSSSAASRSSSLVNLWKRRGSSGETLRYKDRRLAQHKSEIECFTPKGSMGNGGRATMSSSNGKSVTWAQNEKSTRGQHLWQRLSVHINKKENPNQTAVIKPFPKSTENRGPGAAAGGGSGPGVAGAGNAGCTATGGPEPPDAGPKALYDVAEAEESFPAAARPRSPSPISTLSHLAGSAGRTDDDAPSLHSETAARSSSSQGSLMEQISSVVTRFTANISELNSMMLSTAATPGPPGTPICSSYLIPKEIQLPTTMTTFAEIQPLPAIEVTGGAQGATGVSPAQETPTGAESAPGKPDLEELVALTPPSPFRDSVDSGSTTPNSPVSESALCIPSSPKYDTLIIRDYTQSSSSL
# Experimental: NVS_GPCR_rmMGluR5 is a biochemical, single-readout assay that uses extracted gene-proteins from Rat whole brain in a tissue-based cell-free assay. Measurements were taken 1.5 hours after chemical dosing in a 48-well plate.NVS_GPCR_rmMGluR5 is one of one assay component(s) measured or calculated from the NVS_GPCR_rmMGluR5 assay. It is designed to make measurements of radioligand binding, a form of binding reporter, as detected with scintillation counting signals by Filter-based radiodetection technology.Data from the assay component NVS_GPCR_rmMGluR5 was analyzed into 1 assay endpoint. This assay endpoint, NVS_GPCR_rmMGluR5, was analyzed in the positive analysis fitting direction relative to DMSO as the negative control and baseline of activity. Using a type of binding reporter, loss-of-signal activity can be used to understand changes in the binding as they relate to the gene Grm5. Furthermore, this assay endpoint can be referred to as a primary readout, because the performed assay has only produced 1 assay endpoint. To generalize the intended target to other relatable targets, this assay endpoint is annotated to the gpcr intended target family, where the subfamily is metabotropic glutamate receptor.
# Binding assays used specific radioligands (tritiated, iodinated) with non-radioactive competitive displacement ligands in agonist or antagonist protocols (as indicated) and various reference compounds and inhibitors to titrate specific binding to receptors and transporters. Most enzyme assays (CYPs, kinases, phosphatases, proteases, HDACs) used recombinant protein and specific substrates (fluorescence mostly, some colorimetric and radioactive) and inhibitors, followed by a biochemical separation of substrate and product. All assays for the biochemical HTS were initially run in duplicate at a single concentration (10 uM for CYP450 assays and 25 uM for all others). […]
# [8] = target: human Neonicotinoid receptor (NNR), CHRNA2 (gene 1135) (UniProt Q15822); test: NVS_LGIC_hNNR_NBungSens: NovaScreen (NVS) Ligand-Gated Ion Channel Assay for human Neonicotinoid receptor (NNR) (AID 2283313)
# Sequence of human Neonicotinoid receptor (NNR), CHRNA2 (gene 1135) (Q15822 whole entry, looked up): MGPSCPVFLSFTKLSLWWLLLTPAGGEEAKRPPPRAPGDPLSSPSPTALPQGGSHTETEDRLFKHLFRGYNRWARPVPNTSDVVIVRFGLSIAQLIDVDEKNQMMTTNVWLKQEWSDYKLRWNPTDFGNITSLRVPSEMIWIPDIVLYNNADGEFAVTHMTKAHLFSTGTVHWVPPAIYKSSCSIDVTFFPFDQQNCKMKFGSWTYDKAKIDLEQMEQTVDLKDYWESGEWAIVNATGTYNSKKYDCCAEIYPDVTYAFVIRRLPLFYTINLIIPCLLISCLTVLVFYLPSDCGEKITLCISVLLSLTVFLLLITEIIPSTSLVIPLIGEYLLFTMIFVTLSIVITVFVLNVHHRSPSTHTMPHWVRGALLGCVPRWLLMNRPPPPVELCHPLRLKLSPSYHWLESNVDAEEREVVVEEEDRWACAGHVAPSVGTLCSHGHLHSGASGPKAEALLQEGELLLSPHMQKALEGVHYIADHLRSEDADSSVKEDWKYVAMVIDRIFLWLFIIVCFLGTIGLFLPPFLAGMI
# Method in brief: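 Radioligand displacement on human neuroblastoma membranes, 2 h, filter-based scintillation counting. Primary screen in duplicate at 25 uM; chemicals passing threshold (e.g. 30% inhibition) run singleton concentration-response to 50 uM; loss of binding fitted versus DMSO.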
structure (smiles),measurement,setting,value
COP(=S)(OC)SCN1C(=O)c2ccccc2C1=O,AC50,[1],31.8 µM (active)
ClC1=C(Cl)C2(Cl)C3C(Cl)C=CC3C1(Cl)C2(Cl)Cl (stereo not drawn),outcome,[2],inactive
O=[N+]([O-])C(Br)(CO)CO,AC50,[3],11 µM (active)
same,AC50,[1],16 µM (active)
[Cl-].[Cl-].[Hg+2],AC50,[4],14.2 µM (active)
same,AC50,[5],12.9 µM (active)
same,AC50,[3],16.7 µM (active)
same,AC50,[1],13.6 µM (active)
CC(C)(C)C(O)(CCc1ccc(Cl)cc1)Cn1cncn1 (stereo not drawn),AC50,[4],12.9 µM (active)
O=C(O)C1C2CCC(O2)C1C(=O)O (stereo not drawn),AC50,[6],3.96 µM (active)
CCC[CH2][Sn]([Cl])([CH2]CCC)[CH2]CCC,AC50,[7],25 µM (active)
same,AC50,[5],1.43 µM (active)
same,AC50,[3],8.92 µM (active)
same,outcome,[6],inactive
same,outcome,[2],inactive
same,AC50,[1],3.98 µM (active)
O=C(N[C@H](c1ccccc1)[C@@H]1CN2CCC1CC2)c1c(Cl)ccc(C(F)(F)F)c1Cl,AC50,[4],37.5 µM (active)
same,AC50,[5],28.9 µM (active)
same,AC50,[3],37.5 µM (active)
same,AC50,[1],9.3 µM (active)
Clc1ccc(C(c2ccc(Cl)cc2)C(Cl)(Cl)Cl)cc1,outcome,[4],inactive
CC(C)(C)OOC(=O)c1ccccc1,outcome,[4],inactive
C[C@]12C=CC3=C4CCC(=O)C=C4CC[C@H]3[C@@H]1CC[C@@H]2O,AC50,[4],25 µM (active)
CCCCCCCCOC(=O)c1ccc(C(=O)OCCCCCCCC)c(C(=O)OCCCCCCCC)c1,AC50,[6],0.326 µM (active)
Cn1cc(-c2ccccc2)c(=O)c(-c2cccc(C(F)(F)F)c2)c1,outcome,[7],inactive
O=C(Oc1ccc(Br)cc1)N1CCN2CCC1CC2,AC50,[8],8.47 µM (active)
CCCCCCCCn1sccc1=O,outcome,[5],inactive
same,AC50,[3],32.5 µM (active)

# Reference: PubChem BioAssay (EPA / NIEHS)
